In PubChem BioAssay (NCATS):
Records with an inconclusive call do not appear. Active and inactive are the calls of the source. Calls follow the shape of the dose curve; as a rule, active = well fitted cell-killing curve with a large enough effect; inconclusive = small, poorly fitted or top-dose-only effect, or effect the other way; inactive = no such curve, though single readings can be large or run the other way.

Assay: Quantitative High-Throughput drug screen in 47 multiple myeloma cell lines against the NCATS MIPE library collection: H1112_PLB cell viability assay (AID 1918967; also: nearly all actives have a fitted effect of over 30% in size)
Details: H1112 myeloma cells viability, ATP luminescence, 48 h; series mostly up to 45.8 µM
Text: PI: Beverly A. Mock Ph.D.
Laboratory of Cancer Biology and Genetics,
Center for Cancer Research, National Cancer Institute,
National Institute of Health, Bethesda, Maryland
Drug resistance and disease progression are common in multiple myeloma (MM) patients, underscoring the need for new therapeutic combinations. […] We hypothesized that effective combinations would reduce MYC expression and enhance p16 activity. […] These preclinical data identify potentially useful drug combinations for evaluation in drug-resistant MM and reveal potential mechanisms of combined drug sensitivity.
Described herein is the primary MIPE qHTS used to cherrypick compounds. Validated compounds were then further tested for potential synergistic activiy.
[1] Peat TJ, Gaikwad SM, Dubois W, Gyabaah-Kessie N, Zhang S, Gorjifard S, Phyo Z, Andres M, Hughitt VK, Simpson RM, Miller MA, Girvin AT, Taylor A, Williams D, D'Antonio N, Zhang Y, Rajagopalan A, Flietner E, Wilson K, Zhang X, Shinn P, Klumpp-Thomas C, McKnight C, Itkin Z, Chen L, Kazandijian D, Zhang J, Michalowski AM, Simmons JK, Keats J, Thomas CJ, Mock BA. Drug combinations identified by high-throughput screening promote cell cycle transition and upregulate Smad pathways in myeloma. Cancer Lett. 2023 Aug 1;568:216284. doi: 10.1016/j.canlet.2023.216284. Epub 2023 Jun 24. PMID: 37356470; PMCID: PMC10408729.
SEQUENCE No. (e.g., 1, 2, 3, etc.); […] (e.g., Cells, Incubation, Reagent, etc.); VALUE and DESCRIPTION.
1; Cells; 5 uL; white, solid bottom 1536-well Greiner assay plate.
2; Compounds; 23 nL; Kalypsis pin tool (Wako USA) equipped with a 1536-well pin head to transfer to the assay plates.
3; Incubation; 48 hours; 37C incubation.
4; Reagent;5uL; CellTiter Glo (Promega).
5; Detector; 425V; Luminescence; Viewlux PerkinElmer.
NOTES (numbers refer to Sequence numbers above)
1. The cell-based screening methods employed in this study were like those previously published. Briefly, the corresponding myeloma cell lines were screened in 1,536-well plates with 500 cells, 5-uL per well for inhibition of cell viability (assessed by measuring ATP levels with CellTiterGlo).
2. NCATS MIPE 4.0 library of approved and investigational drugs were added using the Kalypsis pin tool. Wells treated with DMSO only for 100% viability and media only wells for 0% viability were used as controls.
3. The assay plates were covered and incubated for 48 hours in a 37C, 5% CO2 incubator with controlled humidity.
4. After 48 hours, CellTilter-GloTM luminescent substrate mix (Promega) reagent was added to the assay plate and plates we incubated for 5 min at room temperature.
5. Signal was measured as median relative luminescence units on a ViewLux (PerkinElmer) multiplate reader.
[1] Heske CM, Davis MI, Baumgart JT, Wilson K, Gormally MV, Chen L, Zhang X, Ceribelli M, Duveau DY, Guha R, Ferrer M, Arnaldez FI, Ji J, Tran HL, Zhang Y, Mendoza A, Helman LJ, Thomas CJ. Matrix Screen Identifies Synergistic Combination of PARP Inhibitors and Nicotinamide Phosphoribosyltransferase (NAMPT) Inhibitors in Ewing Sarcoma. Clin Cancer Res. 2017 Dec 1;23(23):7301-7311. doi: 10.1158/1078-0432.CCR-17-1121. Epub 2017 Sep 12. PMID: 28899971; PMCID: PMC6636827.
Potency is read from the fitted curve at half-maximal effect.

Structure (SMILES) | Potency
CCn1c(-c2nonc2N)nc2cncc(CNC3CCNCC3)c21 | 5.26 µM (active)
COc1cc2nc(-c3cc(F)ccc3O)nc(N[C@@H]3CNC[C@@H]3C(C)(C)O)c2cc1OC | 14.8 µM (active)
CCOC(=O)[C@H]1O[C@H]1C(=O)N[C@@H](CC(C)C)C(=O)NCCC(C)C | inactive
C=C1c2cccc(O)c2C(O)=C2C(=O)[C@@]3(O)C(O)=C(C(N)=O)C(=O)[C@@H](N(C)C)[C@@H]3[C@@H](O)[C@H]12 | 11.8 µM (active)
CN1CCN2c3ncccc3Cc3ccccc3C2C1 (stereo not given) | inactive
COc1cc(N2CCN(C)CC2)ccc1Nc1nc(N)c(C(=O)c2c(Cl)cccc2Cl)s1 | inactive
COc1cc2c(cc1OC)[C@@H]1Cc3ccc(OC)c(OC)c3CN1CC2 | inactive
Cc1cnc(Nc2cccc(CN3CCOCC3)c2)nc1Nc1cccc(S(=O)(=O)NC(C)(C)C)c1 | 13.2 µM (active)
CCOC(=O)N1CCN([N+]([O-])=NOc2cc(ON=[N+]([O-])N3CCN(C(=O)OCC)CC3)c([N+](=O)[O-])cc2[N+](=O)[O-])CC1 | 5.9 µM (active)
C[C@@H](NC(=O)c1ncnc(N)c1Cl)c1ncc(C(=O)Nc2cc(C(F)(F)F)c(Cl)cn2)s1 | 16.6 µM (active)
CO[C@H]1/C=C\O[C@@]2(C)Oc3c(C)c(O)c4c(O)c(c(C=NN5CCN(C6CCCC6)CC5)c(O)c4c3C2=O)NC(=O)C(C)=CC=C[C@H](C)[C@H](O)[C@@H](C)[C@@H](O)[C@@H](C)[C@H](OC(C)=O)[C@H]1C | 1.18 µM (active)
CO[C@H]1C=CO[C@@]2(C)Oc3c(C)c(O)c4c(O)c(c(C=NN5CCN(C)CC5)c(O)c4c3C2=O)NC(=O)C(C)=CC=C[C@H](C)[C@H](O)[C@@H](C)[C@@H](O)[C@@H](C)[C@H](OC(C)=O)[C@H]1C | inactive
O=C(NC[C@H](O)CO)c1ccncc1Nc1ccc(I)cc1F | 13.2 µM (active)
O=C(Nc1ncc(SCCN2CCCC2)s1)[C@]1(c2ccc(S(=O)(=O)C3CC3)cc2)C[C@@H]1C1CCCCC1 | 23.5 µM (active)
CN1CC(=O)N2C(Cc3c([nH]c4ccccc34)[C@H]2c2ccc3c(c2)OCO3)C1=O (stereo not given in full) | inactive
Cc1cc(OCCCS(C)(=O)=O)cc(C)c1-c1cccc(COc2ccc3c(c2)OC[C@H]3CC(=O)O)c1 | 20.9 µM (active)
Cc1c(-c2cccc3c(CCCOc4cccc5ccccc45)c(C(=O)O)n(Cc4cccnc4)c23)c(COc2ccc(N3CCN([S+](=O)([O-])N(C)C)CC3)cc2)nn1C | 20.9 µM (active)
Cc1[nH]c(C=C2C(=O)Nc3ccc(S(=O)(=O)N(C)c4cccc(Cl)c4)cc32)c(C)c1C(=O)N1CCN(C)CC1 | 20.9 µM (active)
CC(C)CNc1ccnc(NCc2csc(-c3ccccc3)n2)n1 | 6.62 µM (active)
CCN(CCO)CCCOc1ccc2c(Nc3cc(CC(=O)Nc4cccc(F)c4)[nH]n3)ncnc2c1 | inactive

Structure (SMILES) | Potency
CC(C)n1c(C=C[C@H](O)C[C@H](O)CC(=O)O)c(-c2ccc(F)cc2)c2ccccc21 | 16.6 µM (active)
COc1cccc(OC)c1-c1cc(C(=O)NC2(C(=O)O)C3CC4CC(C3)CC2C4)nn1-c1ccnc2cc(Cl)ccc12 (stereo not given) | inactive
CNC1[C@H](O)C(O[C@@H]2C(O)C(O[C@H]3O[C@H]([C@@H](C)NC)CC[C@H]3N)[C@@H](N)C[C@H]2N)OC[C@]1(C)O (stereo not given in full) | inactive
Cc1ccc(S(=O)(=O)OCC(=O)Nc2ccc(C(=O)O)c(O)c2)cc1 | 20.9 µM (active)
CC1(C)C(N(O)C(=O)Nc2ccc(Cl)cc2)N(c2ccc(Cl)cc2)C(=O)N1CC(=O)NN=CC=Cc1ccc([N+](=O)[O-])o1 (stereo not given) | 9.35 µM (active)
C=C1[C@H](n2cnc3c(=O)[nH]c(N)nc32)C[C@H](O)[C@H]1CO | 11.8 µM (active)
CCOC(=O)[C@H](CCc1ccccc1)N[C@@H](C)C(=O)N1CCCC1C(=O)O (stereo not given in full) | inactive
N=C1SC(=Cc2ccc(-c3ccc4c(c3)C(=O)NC4=O)o2)C(=O)N1c1ccc(Br)cc1 | inactive
CCC(c1ccc(O)cc1)C(CC)c1ccc(O)cc1 (stereo not given) | 8.33 µM (active)
COc1ccc(Cn2ccc3ccc(C(=O)NO)cc32)cc1 | inactive
C#C[C@]1(O)CC[C@H]2[C@H]3CCc4cc(OC)ccc4[C@H]3CC[C@@]21C | inactive
Cc1nc(NC(=O)N2CCC[C@@H]2C(N)=O)sc1-c1csc(C(C)(C)C)n1 | 2.09 µM (active)
COc1cc2c(cc1OC)CC(=O)N(CCCN(C)C[C@H]1Cc3cc(OC)c(OC)cc31)CC2 | 3.72 µM (active)
O=C1CN2Cc3c(ccc(Cl)c3Cl)N=C2N1 | 29.6 µM (active)
COc1ccc(CCN(C)CCCOc2ccc(S(=O)(=O)c3[nH]c4ccccc4c3C(C)C)cc2)cc1OC | 18.7 µM (active)
CC[C@H](CC#N)OC(=O)N[C@@H](C)c1cccc(NC(=O)Nc2ccc(-c3cnco3)c(OC)c2)c1 | 1.66 µM (active)
Oc1cc(O)cc(C=Cc2ccc(O)c(O)c2)c1 | 13.2 µM (active)
CC[C@H](C)C(=O)O[C@H]1C[C@H](O)C=C2C=C[C@H](C)[C@H](CC[C@@H](O)C[C@@H](O)CC(=O)O)[C@H]21 | inactive
C[C@@H]1O[C@@H](O[C@H]2CC[C@@]3(C)[C@H](CC[C@@H]4[C@H]3C[C@@H](O)[C@]3(C)[C@@H](C5=CC(=O)OC5)CC[C@]43O)C2)C[C@H](O)[C@@H]1O[C@H]1C[C@H](O)[C@H](O[C@H]2C[C@H](O)[C@@H](O)[C@@H](C)O2)[C@H](C)O1 (stereo in doubt) | 0.34 µM (active)
CN1C(=O)C[C@H](C(=O)N[C@@H](Cc2cnc[nH]2)C(=O)N2CCC[C@@H]2C(N)=O)NC1=O | inactive
